An excerpt weighted towards active compounds, which were near 8.8% of everything screened.
KB-V1 cytotox: qHTS assay for MDR1-selective chemotherapeutics: Primary screen using the drug-selected MDR subline cells KB-V1 | KB-V1 MDR cells viability, CellTiter-Glo, 72 h | Potency, µM (titrated, usually from 46.1 µM), most hits filed as cytotoxic | actives 3.4% (n = 400,000); also: potency is read from the fitted curve at half-maximal effect; nearly all actives have a fitted effect of over 60% in size
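Readout: CellTiter-Glo luminescence, 10 min after addition. Cells: KB-V1 MDR subline, 72 h at 37 degrees C with compound. Analysis: corrected, normalized data fitted to concentration-effect curves.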
HT1080 IDH1KD tx: qHTS for induction of synthetic lethality in tumor cells producing 2HG: qHTS for the HT-1080-IDH1KD cell line | HT-1080 IDH1 knockdown viability, ATP luminescence, 48 h | actives 2% (n = 360,000) | Potency, µM (doses to about 46.1 µM), without a hit: at the top dose activity, negative = toxicity, actives largely listed as cytotoxic;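 also: potency is read from the fitted curve at half-maximal effect; 0% = DMSO wells and -100% = cell-free medium wells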
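In this qHTS, HT-1080 cells depleted of IDH1 are exposed for 48 h at 37 °C to compound titrations. Toxicity is scored from CellTiter-Glo luminescence, with DMSO as full viability and medium alone as none.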
KB-3-1 cytotox: qHTS assay for MDR1-selective chemotherapeutics: Primary screen using the parental adenocarcinoma cell KB-3-1 | AID 1347075, 2019 | actives 1.4% (n = 400,000) | KB-3-1 viability, CellTiter-Glo ATP luminescence, 72 h | Potency, µM (titrated, usually from 46.1 µM), usual class: cytotoxic; also: potency is read from the fitted curve at half-maximal effect; nearly all actives have a fitted effect of over 60% in size
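KB-3-1 parental drug-naive adenocarcinoma cells in DMEM/10% FBS, incubated 72 h at 37 C with pin-transferred compounds across a concentration series. Viability by CellTiter-Glo luminescence; concentration-response curves fitted after normalization.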
IL1B secr inh: qHTS for Inhibitors of Inflammasome Signaling: IL-1-beta AlphaLISA Primary Screen. AID 743279, 2014. actives 4.7% (n = 360,000). activity change, % at 57.5 µM. THP-1 LPS/ATP IL-1B secretion, AlphaLISA, 16 h; stronger effect = lower value; in the data active = activity change below about -50%; inconclusive = mostly about -30% to -49%
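THP-1 cells pretreated 1 hr with compounds (up to 57.5 uM final), then stimulated with LPS (250 ng/mL final) plus ATP (1.25 mM final); secreted IL-1B measured by AlphaLISA after 16 hr, decreased signal indicating inhibition.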
HT1080-NT tox: qHTS for induction of synthetic lethality in tumor cells producing 2HG: qHTS for the HT-1080-NT fibrosarcoma cell line; HT-1080-NT fibrosarcoma viability, CellTiter-Glo ATP luminescence, 48 h; Potency, µM (doses to about 46.1 µM), for the others: top-dose activity, negative = less viability, actives largely listed as cytotoxic; actives 1.6% (n = 360,000); AID 686970, 2013;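 also: NT is the 2HG producing partner of a matched IDH1 knockdown line; potency is read from the fitted curve at half-maximal effect; 0% = DMSO-treated cells and -100% = media-only wells without cells; nearly all actives have a fitted effect of over 55% in size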
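Viability by CellTiter-Glo luminescence after 48 h compound exposure at 37C of HT-1080-NT cells (750/well, RPMI, 5% FBS). % activity scaled between DMSO wells and medium-only wells, then curve-fitted and categorized by curve class.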
Active calls of the source: *; i = inactive; ? = inconclusive; . = no result given. Unless noted, calls follow the shape of the dose curve; as a rule, active = well fitted curve in the direction sought with a large enough effect; inconclusive = small, poorly fitted or top-dose-only effect, or another doubt; inactive = no such curve, though single readings can be large; an effect the other way counts as inactive or inconclusive. Unless noted, % is scaled to controls: 0 for no effect and ±100 for the full control effect.

SMILES	KB-V1 cytotox	HT1080 IDH1KD tx	KB-3-1 cytotox	IL1B secr inh	HT1080-NT tox
O=C(N/N=C/c1cc(Cl)cc([N+](=O)[O-])c1O)C1CC1	?	-11%	?	98	-20%
Cc1nn(-c2ccccc2)c2c1C(O)CC(C)(C)C2 (stereo unspecified)	?	-3%	i	-22	-2%
CN(CC(=O)Nc1ccc(Cl)c(C(F)(F)F)c1)C(=O)c1ccccc1SCC(=O)N1CCCC1	i	-21%	i	-12	-11%
COc1ccc(-n2nc(C(=O)NCC(=O)NCC3COc4ccccc4O3)c3ccccc3c2=O)cc1 (stereo unspecified)	i	-17%	i	-28	-3%
Cc1cc(C)nc(NC(=O)CSc2nnnn2-c2ccccc2)n1	21µM*	10%	i	-12	18%
CCN(C(=O)COC(=O)c1cccnc1SC)c1c(N)n(Cc2ccccc2)c(=O)[nH]c1=O	i	3%	i	-12	4%
COc1ccc(NC(=O)c2ccco2)cc1NC(=O)c1ccco1	i	12%	i	-3	9%
COc1cc(C(=O)N/N=C/c2ccc(OC(=O)c3ccccc3Cl)cc2)ccc1O	.	-6%	.	-72*	0%
COc1ccc(OC)c(CNC(=O)CCC(=O)N2Cc3cccc(OC)c3Oc3ncccc32)c1	i	0%	i	1	3%
Cc1ccc(OCc2nnc(SCC(=O)O)n2-c2ccccc2)cc1	i	21%	i	0	17%
Cc1ccc(Cn2ncc3c(NCCCN4CCOCC4)ncnc32)cc1	i	-2%	i	-11	0%
Cc1ccc(C)c(C(=O)Nc2cc(C)nn2-c2nc(C)cc(C)n2)c1	?	-6%	21µM*	-8	-11%
C=Cc1ccc(Cn2c(C)c(C(=O)NCc3ccc(Cl)c(Cl)c3)sc2=O)cc1	?	-22%	?	-15	?
CC(C)N(Cc1ccccc1)C(=O)COC(=O)/C=C/c1cnc2ccccc2n1	i	-1%	i	-201*	-7%
Nc1nnc(SCc2cn3cc(Cl)ccc3n2)s1	i	-1%	i	4	5%
Cc1ccc(SCc2[nH]nc3c2C2(C(=O)N(C)c4ccccc42)C(C#N)=C(N)O3)cc1 (stereo unspecified)	i	?	i	-6	15µM*
COc1ccc(C(=O)Oc2ccc(F)cc2C(=O)/C=C/c2ccc(OC)c(OC)c2)cc1	?	?	i	-1	?
CN(C)c1ccc(C(=C2C=CC(=[N+](C)C)C=C2)c2c(O)c(S(=O)(=O)[O-])cc3cc(S(=O)(=O)O)ccc23)cc1	i	.	?	.	.
COc1ccc(C(=O)N/N=C\C(C)=C\c2ccccc2)cc1OC	?	-5%	?	-94*	-8%
Cc1cc2c3c(c1C)C1(C(=O)N3C(C)(C)CC2C)C(C#N)=C(N)Oc2cc(O)ccc21 (stereo unspecified)	i	?	i	-62*	?
CN(C)CC1CCC/C(=C\c2ccc(OC(=O)/C=C/c3ccccc3)cc2)C1=O (stereo unspecified)	?	-17%	?	-111*	-4%
CC(=O)Oc1c(I)cc(I)cc1C(=O)Nc1ccc(Cl)cc1	16µM*	21µM*	23µM*	-87*	21µM*
CNc1cc(C)nc(-n2nc(C)cc2C)n1	i	-2%	?	0	5%
Cc1ccccc1S(=O)(=O)Cc1ccc(C(=O)N2CCN(c3cccc(Cl)c3)CC2)o1	4.6µM*	.	4.1µM*	.	.
O=C(COC(=O)CCS(=O)(=O)c1ccc(F)cc1)NC1CCCCC1	?	-9%	i	1	-10%
O=C(CCN1CCOCC1)c1ccc(N2CCCCC2)cc1	i	-2%	?	-73*	-29%

Screening results as filed in PubChem.
